The full data set covers some 7,900 targets. This sample favours those with a hit. About 0.6% of all pairs of compound and target were hits.
Columns and labels:
Assay in all cases: log2 fold change, soluble protein after heating vs DMSO (PISA); higher = thermal stabilisation; K562 cells, 10 uM, 30 min; active = over 0.2 and 3.5 SD of the protein, either way, in both replicates (recomputed)
[1] = compound: C1=CC=C(C=C1)[C@H](COC2=CC3=C(C=C2)NC(=O)N3)NC(=O)C4=CC=CN(C4=O)CC5=CC(=C(C=C5)F)F
Outline: (§1)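 K562 cells at 2×10^6 cells/mL were given 10 μM compound for 30 min. Aliquots then went through 3 min of heating across 48°C-58°C, were pooled, and were extracted in PBS with 0.5% NP-40 at 4°C, and the supernatant after 21,000xg for 90 min was quantified by TMTpro 16plex LC-MS/MS with channel sums equalised. Thermal stability relative to control samples, from duplicates, is given as log2 fold change.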

[2] = compound: CC1=C(SC2=C1C(=N[C@H](C3=NN=C(N32)C)CC(=O)N)C4=CC=C(C=C4)Cl)C
Outline: as §1

[3] = compound: CC1=C2C(=CC=C1)N=C(N(C2=O)C3=CC=CC=C3C)CN4C=NC5=C(N=CN=C54)N
Outline: as §1

[4] = compound: Cc1sc2c(c1C)C(c1ccc(Cl)cc1)=N[C@@H](CC(=O)OC(C)(C)C)c1nnc(C)n1-2
Outline: as §1

[5] = compound: c1ccc([C@@H]2C[C@H]2NC2CCNCC2)cc1
Outline: as §1

Measured: log2 fold change

CLASP2 isoform 3 (UniProt O75122)
inactive: [1] -0.065 | [2] 0.053 | [3] 0.091 | [4] -0.024 | [5] -0.014

CDC42BPB (UniProt Q9Y5S2)
inactive: [1] -0.114 | [2] -0.031 | [3] 0.009 | [4] 0.025 | [5] -0.004

CLN5 (UniProt O75503)
inactive: [1] -0.003 | [2] -0.007 | [4] 0.057 | [5] -0.296

CLCN3 (UniProt P51790)
inactive: [1] 0.01 | [2] 0.025 | [3] 0.064 | [4] -0.107 | [5] 0.056

CDC25B isoform 4 (UniProt P30305)
inactive: [1] 0.107 | [2] 0.009 | [3] 0.101 | [5] -0.024

CDK4 (UniProt P11802)
UniProt P11802, sequence (P11802 whole entry, looked up): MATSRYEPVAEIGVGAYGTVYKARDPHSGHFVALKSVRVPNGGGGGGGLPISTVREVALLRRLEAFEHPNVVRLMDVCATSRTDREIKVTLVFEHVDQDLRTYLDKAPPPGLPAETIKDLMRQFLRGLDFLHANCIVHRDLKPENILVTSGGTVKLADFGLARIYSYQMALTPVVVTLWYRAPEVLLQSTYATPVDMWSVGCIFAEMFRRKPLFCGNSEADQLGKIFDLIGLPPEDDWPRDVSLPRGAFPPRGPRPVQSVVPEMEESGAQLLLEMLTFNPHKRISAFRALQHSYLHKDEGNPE
inactive: [1] 0.012 | [2] 0.128 | [3] 0.119 | [5] -0.165

CSTF3 (UniProt Q12996)
inactive: [1] -0.005 | [2] 0.064 | [3] -0.007 | [4] 0.03 | [5] -0.016

CCNC (UniProt P24863)
inactive: [1] -0.139 | [2] -0.172 | [3] 0.01 | [5] -0.037

CDK17 isoform 2 (UniProt Q00537)
UniProt Q00537, sequence (Q00537 whole entry, looked up): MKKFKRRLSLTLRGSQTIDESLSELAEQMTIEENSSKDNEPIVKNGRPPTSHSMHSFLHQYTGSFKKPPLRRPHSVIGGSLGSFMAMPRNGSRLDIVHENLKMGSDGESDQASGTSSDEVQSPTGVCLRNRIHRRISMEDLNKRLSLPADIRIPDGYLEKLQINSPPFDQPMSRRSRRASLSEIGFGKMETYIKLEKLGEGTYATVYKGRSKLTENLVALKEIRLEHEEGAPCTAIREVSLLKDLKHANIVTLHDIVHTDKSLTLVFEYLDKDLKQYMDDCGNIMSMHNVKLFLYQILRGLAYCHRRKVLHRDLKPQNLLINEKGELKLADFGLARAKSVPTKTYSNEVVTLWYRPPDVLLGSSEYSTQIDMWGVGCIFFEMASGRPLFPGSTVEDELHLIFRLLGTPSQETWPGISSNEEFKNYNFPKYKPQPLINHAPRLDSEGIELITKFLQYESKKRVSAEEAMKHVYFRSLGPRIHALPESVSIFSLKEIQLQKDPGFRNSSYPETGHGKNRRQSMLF
inactive: [1] -0.095 | [2] -0.006 | [3] -0.049 | [5] -0.083

CRTC3 (UniProt Q6UUV7)
UniProt Q6UUV7, sequence (Q6UUV7 whole entry, looked up): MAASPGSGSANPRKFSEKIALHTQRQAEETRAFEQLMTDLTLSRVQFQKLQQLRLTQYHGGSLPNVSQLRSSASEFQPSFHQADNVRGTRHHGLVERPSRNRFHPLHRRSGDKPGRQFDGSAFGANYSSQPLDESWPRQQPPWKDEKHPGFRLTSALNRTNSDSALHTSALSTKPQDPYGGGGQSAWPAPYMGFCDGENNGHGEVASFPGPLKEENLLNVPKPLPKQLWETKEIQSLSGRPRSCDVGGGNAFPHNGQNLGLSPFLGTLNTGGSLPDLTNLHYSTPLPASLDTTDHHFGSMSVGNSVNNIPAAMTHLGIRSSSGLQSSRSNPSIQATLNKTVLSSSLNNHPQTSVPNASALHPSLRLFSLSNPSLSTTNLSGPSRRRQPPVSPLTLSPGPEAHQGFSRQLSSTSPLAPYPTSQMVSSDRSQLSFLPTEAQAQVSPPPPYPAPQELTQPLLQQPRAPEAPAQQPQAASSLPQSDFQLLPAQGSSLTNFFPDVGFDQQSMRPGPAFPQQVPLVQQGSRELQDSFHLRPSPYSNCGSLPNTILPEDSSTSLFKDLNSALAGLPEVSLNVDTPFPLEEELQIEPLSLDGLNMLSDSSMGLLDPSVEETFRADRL
inactive: [1] -0.083 | [2] 0.044 | [3] -0.065 | [4] 0.004 | [5] 0.034

CCZ1 (UniProt P86791)
inactive: [1] 0.011 | [2] 0.009 | [3] 0.02 | [4] 0.017 | [5] -0.024

CSK (UniProt P41240)
UniProt P41240, sequence (P41240 whole entry, looked up): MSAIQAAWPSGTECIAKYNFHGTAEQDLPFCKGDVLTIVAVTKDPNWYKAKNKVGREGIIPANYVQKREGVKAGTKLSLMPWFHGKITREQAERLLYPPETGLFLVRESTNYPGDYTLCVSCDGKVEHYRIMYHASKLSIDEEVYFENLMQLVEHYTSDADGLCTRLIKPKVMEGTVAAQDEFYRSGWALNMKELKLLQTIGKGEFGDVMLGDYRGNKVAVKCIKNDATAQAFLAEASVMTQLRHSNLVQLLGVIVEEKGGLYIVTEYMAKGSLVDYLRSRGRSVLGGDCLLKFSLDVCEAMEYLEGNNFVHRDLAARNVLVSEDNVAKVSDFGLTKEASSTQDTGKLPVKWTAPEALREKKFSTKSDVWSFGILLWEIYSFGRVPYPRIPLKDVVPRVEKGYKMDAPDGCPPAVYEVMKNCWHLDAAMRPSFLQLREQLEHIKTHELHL
inactive: [1] -0.096 | [2] 0.051 | [3] 0.057 | [4] 0.011 | [5] -0.032

CSE1L (UniProt P55060)
UniProt P55060, sequence (P55060 whole entry, looked up): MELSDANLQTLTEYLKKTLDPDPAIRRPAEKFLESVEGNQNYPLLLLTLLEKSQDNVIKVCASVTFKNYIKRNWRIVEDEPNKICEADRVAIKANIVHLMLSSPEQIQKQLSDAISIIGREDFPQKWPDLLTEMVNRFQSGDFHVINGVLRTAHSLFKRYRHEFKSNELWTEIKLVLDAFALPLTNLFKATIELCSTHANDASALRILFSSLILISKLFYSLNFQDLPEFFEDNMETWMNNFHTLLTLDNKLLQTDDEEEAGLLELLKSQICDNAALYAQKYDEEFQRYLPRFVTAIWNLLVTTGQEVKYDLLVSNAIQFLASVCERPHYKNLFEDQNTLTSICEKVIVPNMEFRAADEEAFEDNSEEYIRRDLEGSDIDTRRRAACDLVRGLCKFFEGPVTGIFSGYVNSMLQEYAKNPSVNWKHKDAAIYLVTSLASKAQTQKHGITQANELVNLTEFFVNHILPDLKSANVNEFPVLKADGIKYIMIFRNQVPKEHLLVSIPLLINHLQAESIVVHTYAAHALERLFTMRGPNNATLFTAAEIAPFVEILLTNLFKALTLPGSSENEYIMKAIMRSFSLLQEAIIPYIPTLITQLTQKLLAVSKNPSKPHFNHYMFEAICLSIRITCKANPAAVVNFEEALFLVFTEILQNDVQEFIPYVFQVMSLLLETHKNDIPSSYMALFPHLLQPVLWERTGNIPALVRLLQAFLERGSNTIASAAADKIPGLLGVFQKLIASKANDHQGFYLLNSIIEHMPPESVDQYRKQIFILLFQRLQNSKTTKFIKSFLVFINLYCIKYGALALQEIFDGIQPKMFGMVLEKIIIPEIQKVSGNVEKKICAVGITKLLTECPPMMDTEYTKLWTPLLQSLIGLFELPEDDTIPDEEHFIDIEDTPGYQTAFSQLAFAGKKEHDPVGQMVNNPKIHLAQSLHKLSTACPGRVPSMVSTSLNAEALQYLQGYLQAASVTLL
inactive: [1] -0.024 | [2] 0.063 | [3] 0.033 | [4] -0.028 | [5] -0.009

CNOT7 (UniProt Q9UIV1)
UniProt Q9UIV1, sequence (Q9UIV1 whole entry, looked up): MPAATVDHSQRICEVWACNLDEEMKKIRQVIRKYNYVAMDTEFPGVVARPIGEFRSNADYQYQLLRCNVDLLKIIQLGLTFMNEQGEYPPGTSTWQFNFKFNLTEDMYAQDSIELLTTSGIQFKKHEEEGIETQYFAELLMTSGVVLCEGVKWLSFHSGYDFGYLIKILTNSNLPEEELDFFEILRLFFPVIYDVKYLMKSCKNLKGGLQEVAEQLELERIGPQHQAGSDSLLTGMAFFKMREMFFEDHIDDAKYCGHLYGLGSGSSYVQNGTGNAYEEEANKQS
inactive: [1] -0.024 | [2] -0.053 | [3] 0.068 | [4] -0.032 | [5] 0.002

CETN2 (UniProt P41208)
UniProt P41208, sequence (P41208 whole entry, looked up): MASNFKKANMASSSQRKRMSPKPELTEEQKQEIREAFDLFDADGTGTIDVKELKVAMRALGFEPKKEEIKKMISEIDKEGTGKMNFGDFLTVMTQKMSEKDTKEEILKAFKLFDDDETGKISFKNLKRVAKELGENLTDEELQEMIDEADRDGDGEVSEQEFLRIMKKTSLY
inactive: [1] 0.027 | [2] 0.046 | [3] -0.012 | [4] 0.06 | [5] 0.08

CNOT4 isoform 9 (UniProt O95628)
UniProt O95628, sequence (O95628 whole entry, looked up): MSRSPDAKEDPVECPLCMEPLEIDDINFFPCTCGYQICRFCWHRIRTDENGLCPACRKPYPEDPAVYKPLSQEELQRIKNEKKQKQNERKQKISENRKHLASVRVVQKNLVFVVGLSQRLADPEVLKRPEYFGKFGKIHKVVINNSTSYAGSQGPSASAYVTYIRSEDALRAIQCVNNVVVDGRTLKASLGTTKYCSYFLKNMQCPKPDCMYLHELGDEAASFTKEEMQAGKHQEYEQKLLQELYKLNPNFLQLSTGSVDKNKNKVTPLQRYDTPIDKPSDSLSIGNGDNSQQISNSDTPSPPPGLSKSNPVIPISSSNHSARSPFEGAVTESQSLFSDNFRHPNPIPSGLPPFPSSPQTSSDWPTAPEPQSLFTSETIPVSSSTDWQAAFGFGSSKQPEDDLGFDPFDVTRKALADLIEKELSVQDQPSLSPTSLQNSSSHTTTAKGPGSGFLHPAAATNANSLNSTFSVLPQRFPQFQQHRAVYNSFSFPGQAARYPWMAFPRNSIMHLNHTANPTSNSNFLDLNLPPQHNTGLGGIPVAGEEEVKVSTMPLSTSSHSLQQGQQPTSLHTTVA
inactive: [1] 0.009 | [2] -0.09 | [3] 0.147 | [4] -0.067 | [5] -0.055

CEP128 (UniProt Q6ZU80)
inactive: [1] -0.039 | [2] 0.099 | [3] 0.216 | [4] 0.104 | [5] 0.041

COQ7 (UniProt Q99807)
UniProt Q99807, sequence (Q99807 whole entry, looked up): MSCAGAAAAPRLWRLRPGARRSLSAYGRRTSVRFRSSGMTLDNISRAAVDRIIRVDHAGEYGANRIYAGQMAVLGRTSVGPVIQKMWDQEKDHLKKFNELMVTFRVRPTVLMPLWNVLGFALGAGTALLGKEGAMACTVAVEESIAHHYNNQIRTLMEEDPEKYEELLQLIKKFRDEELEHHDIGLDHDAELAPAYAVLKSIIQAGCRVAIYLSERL
inactive: [1] -0.038 | [2] 0.016 | [3] 0.029 | [4] 0.014 | [5] 0.048

CDK9 isoform 2 (UniProt P50750)
UniProt P50750, sequence (P50750 whole entry, looked up): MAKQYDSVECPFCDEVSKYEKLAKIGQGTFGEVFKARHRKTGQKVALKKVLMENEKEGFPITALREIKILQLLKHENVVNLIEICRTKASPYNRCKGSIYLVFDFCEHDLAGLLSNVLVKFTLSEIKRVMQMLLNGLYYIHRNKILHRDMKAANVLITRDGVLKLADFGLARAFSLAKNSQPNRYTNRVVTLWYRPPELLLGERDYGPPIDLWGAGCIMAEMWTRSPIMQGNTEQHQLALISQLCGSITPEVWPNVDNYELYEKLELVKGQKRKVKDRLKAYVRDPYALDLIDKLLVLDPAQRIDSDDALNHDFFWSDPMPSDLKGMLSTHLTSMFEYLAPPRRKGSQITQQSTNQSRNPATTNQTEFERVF
inactive: [1] -0.007 | [2] -0.03 | [3] 0 | [4] 0.089 | [5] 0

CNDP2 (UniProt Q96KP4)
UniProt Q96KP4, sequence (Q96KP4 whole entry, looked up): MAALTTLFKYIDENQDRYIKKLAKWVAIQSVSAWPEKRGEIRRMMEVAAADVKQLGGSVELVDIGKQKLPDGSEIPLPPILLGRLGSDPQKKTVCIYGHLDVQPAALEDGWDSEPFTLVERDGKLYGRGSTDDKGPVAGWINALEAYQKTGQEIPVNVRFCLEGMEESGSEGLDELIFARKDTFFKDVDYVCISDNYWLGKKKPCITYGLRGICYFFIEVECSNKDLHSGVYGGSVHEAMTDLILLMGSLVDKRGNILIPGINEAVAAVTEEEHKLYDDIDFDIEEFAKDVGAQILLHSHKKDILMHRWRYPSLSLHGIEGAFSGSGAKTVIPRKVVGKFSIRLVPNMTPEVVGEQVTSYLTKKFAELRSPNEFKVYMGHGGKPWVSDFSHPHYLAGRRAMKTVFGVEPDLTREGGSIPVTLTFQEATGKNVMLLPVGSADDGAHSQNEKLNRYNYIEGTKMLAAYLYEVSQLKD
inactive: [1] -0.006 | [2] 0.039 | [3] 0.023 | [4] 0.009 | [5] -0.041

CHAC2 (UniProt Q8WUX2)
inactive: [1] -0.036 | [2] -0.034 | [3] -0.034 | [4] 0.008 | [5] 0.027

CENPE (UniProt Q02224)
inactive: [1] -0.005 | [2] -0.139 | [3] 0.049 | [4] -0.001 | [5] -0.362

CD151 (UniProt P48509)
inactive: [1] -0.126 | [2] 0.049 | [3] 0.031 | [4] -0.046 | [5] 0.101

CLINT1 (UniProt Q14677)
inactive: [1] 0.063 | [2] 0.131 | [3] -0.005 | [4] -0.009 | [5] 0.157

CREB3L2 (UniProt Q70SY1)
inactive: [1] 0.331 | [2] -0.15 | [3] 0.296 | [4] -0.143 | [5] -0.247
